The whole screen tested about 96,000 compounds, of which about 20,000 (21%) were called active. These entries were drawn from the full list. Values without a mark were called inactive.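 How the source made its calls: active means CYP2C19 inhibition above a set limit at 5 µM in the primary screen (cut at about 50% in these data); inactive means the rest.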
Each molecule was assayed against Cytochrome P450 2C19 (Homo sapiens) (UniProt P33261) (assay: blockers of cytochrome P450 2C19 activity – biochemical, luminescence, ADME assay, primary screen (AID 778;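 further: plate controls were negative control wells for no effect and 2.5 mM tranylcypromine positive control for full effect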)). Settings: CYP2C19 Supersomes, luciferin-H EGE luminescence, 30 min; at 5 µM; active compounds read high.
Chain of Cytochrome P450 2C19 (Homo sapiens) (P33261 whole entry, looked up): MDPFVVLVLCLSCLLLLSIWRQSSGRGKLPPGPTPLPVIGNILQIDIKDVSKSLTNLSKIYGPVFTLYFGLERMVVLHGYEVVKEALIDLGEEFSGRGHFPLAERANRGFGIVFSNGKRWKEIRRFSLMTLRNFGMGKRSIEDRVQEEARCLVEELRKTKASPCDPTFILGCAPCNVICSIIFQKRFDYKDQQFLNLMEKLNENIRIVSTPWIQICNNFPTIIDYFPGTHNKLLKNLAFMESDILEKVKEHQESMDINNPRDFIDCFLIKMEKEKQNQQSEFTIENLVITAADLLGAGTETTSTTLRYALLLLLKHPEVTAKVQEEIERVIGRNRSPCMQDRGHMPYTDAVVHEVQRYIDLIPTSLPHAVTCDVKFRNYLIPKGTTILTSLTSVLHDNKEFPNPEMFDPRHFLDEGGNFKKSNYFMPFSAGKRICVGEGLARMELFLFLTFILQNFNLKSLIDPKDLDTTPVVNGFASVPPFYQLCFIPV
In the case of `CC(C)NC(=O)c1ccc(Sc2ccccc2)c([N+](=O)[O-])c1`, the inhibition was 36.8%.
With `O=C(NC1(C(F)(F)F)NC(=O)N(Cc2cccnc2)C1=O)c1ccccc1Cl` (stereo not given) the inhibition was 39.8%.
With `COc1ccccc1-c1c(C)nn2c(C)c(C(C)=O)cnc12` the inhibition was 55% (active).
`CSC1=N/C(=C\C=C\c2cccs2)C(=O)S1` showed an inhibition of -11%.
`COc1ccc(OC)c2c(N)c(C#N)c(C(F)(F)C(F)(F)F)nc12` was tested, and the inhibition was -11.1%.
In the case of `COC(=O)c1ccc(C(=O)OC)c(NC(=S)N2CCCCC2)c1`, the inhibition was 16.7%.
Work on `O=C(CSc1nnc(-c2ccco2)n1-c1ccccc1)NCCc1ccccc1` yielded an inhibition of 31%.
With `O=C(Cc1ccccc1)n1nc(-c2ccccc2)nc1NCc1ccco1` the inhibition was 15.9%.
`CCCCN(C)C(=O)c1ccc2c(c1)N(CC)C(=O)c1ccccc1S2(=O)=O` gave an inhibition of 22.5%.
`O=C(c1ccc2c(c1)OCO2)N1CCNc2ccccc2C1` showed an inhibition of 16.6%.
Molecule `Cc1ccccc1C(=O)Nc1cccc(-c2nnc(SCC(=O)O)n2C)c1` has an inhibition of -18.4%.
In the case of `O=C(COC(=O)c1n[nH]c2ccccc12)NCc1ccccc1`, the inhibition was 76.4% (active).
With `CC(C)=C1SC(N2CCN(c3cccc(C)c3)CC2)=NC1=O` the inhibition was 6.5%.
In the case of `C=C(C)CSc1nc(N)c2c3c(sc2n1)CCC3`, the inhibition was 60.4% (active).
With `CC(c1ccco1)N(C(=O)Nc1ccccc1)C1CCCCC1` (stereo not given) the inhibition was 76.2% (active).
`CCOC(=O)C1CCN(C(=O)C2CCN(S(=O)(=O)c3c(C)noc3C)CC2)CC1` showed an inhibition of 14.7%.
With `CCCn1nc2cc(C(=O)NCc3ccccc3)ccc2c1OCC` the inhibition was 2.2%.
Work on `COc1ccc(NC(=O)CN(C)S(=O)(=O)c2ccccc2)cc1OC` yielded an inhibition of 25.7%.
`O=C1C=C(c2ccc(Cl)cc2)C(=O)N1Nc1ccccc1` was tested, and the inhibition was 19.7%.
For `Cc1occc1C(=O)Nc1cccc(Cn2cccn2)c1`, the inhibition was 57% (active).
In the case of `CC1(C)Cc2c(sc3nc4n(c(=N)c23)CCCCC4)CO1`, the inhibition was -6.4%.
`O=C(CN(CC1CCCO1)C(=O)CNS(=O)(=O)c1ccccc1)NCc1ccccc1` (stereo not given) was tested, and the inhibition was 4.5%.
`COc1cccc(-c2nn(C)c3sc(C(=O)N4CCN(c5ccccc5)CC4)cc23)c1` gave an inhibition of 23.7%.
`S=C(NCc1cccs1)Nc1ccc(Cl)cc1` was tested, and the inhibition was 89.7% (active).
Work on `O=C(Nc1ccc(Br)cc1)c1cccc(NC(=O)C2C3CC4OC(=O)C2C4C3)c1` (stereo not given) yielded an inhibition of 24.6%.
`COc1ccc(OC)c(NC(=O)CSc2nc3cccnc3n2C)c1` showed an inhibition of 40.2%.
`CCOC(=O)N1CCN(CC(=O)Nc2cc(C)nn2-c2nc3ccccc3s2)CC1` showed an inhibition of 39.8%.
Molecule `O=C(Cc1ccc(S(=O)(=O)N2CCOCC2)s1)NCCC(c1ccccc1)c1ccccc1` has an inhibition of 41.9%.
With `CCn1c2c(c3ccc(OC)cc31)CCCC2=O` the inhibition was 7.5%.
For `CC1=C(C(=O)Nc2ccc(Cl)cc2)C(c2ccco2)NC(=O)N1` (stereo not given), the inhibition was 18.4%.
In the case of `Clc1ccccc1SCc1nc2ccccc2[nH]1`, the inhibition was 83.2% (active).
With `Cn1c(NN)nc2sc3c(c2c1=O)CCC3` the inhibition was 78.4% (active).
With `CCCCOC(=O)NCN1C(=O)C2C3C=CC(C3)C2C1=O` (stereo not given) the inhibition was -6.3%.
`COc1ccc(S(=O)(=O)NC(CC(=O)NCc2ccccc2OC)c2ccco2)cc1` (stereo not given) was tested, and the inhibition was 38.2%.
In the case of `Cc1ccn2cc(-c3nonc3C)cc2c1`, the inhibition was 50.1% (active).
`COc1nc(-c2ccc(Cl)cc2)ccc1-c1noc(-c2cccs2)n1` was tested, and the inhibition was 7%.
`COc1ccc2c(c1)CCc1c(C(=O)N3CCCC3)noc1-2` was tested, and the inhibition was 4.9%.
`O=C(CN1CCN(S(=O)(=O)/C=C/c2ccccc2)CC1)NC(=O)NCc1ccco1` was tested, and the inhibition was 54% (active).
For `Cc1ccc(OCC(=O)N/N=C/c2ccncc2)cc1`, the inhibition was 96.3% (active).
In the case of `CCOC(=O)C1CCCN(Cc2nc(N)nc(Nc3ccc(C)cc3)n2)C1` (stereo not given), the inhibition was 6.3%.
`Cc1nn(-c2cc(Cl)ccc2N)c(=O)c2ccccc12` was tested, and the inhibition was 8.7%.
For `CCN(c1ccccc1)S(=O)(=O)c1cccc(C(=O)O)c1`, the inhibition was 3.1%.
`COCCCNC(=O)C1CC(=O)N(c2ccc(C)cc2)C1` (stereo not given) showed an inhibition of 5.7%.
With `CCS(=O)(=O)n1nc(-c2ccc(OC)cc2)nc1SC` the inhibition was 46%.
`Cc1nc2ccccc2cc1OCc1ccc(F)cc1` was tested, and the inhibition was 17.6%.
`Cc1cc(C(F)(F)F)nn1-c1nc(-c2ccco2)cc(C(F)(F)F)n1` showed an inhibition of 2.2%.
Work on `Cc1cc(NC(=O)COC(=O)c2ccc(F)c(S(=O)(=O)N3CCOCC3)c2)no1` yielded an inhibition of 8.2%.
Work on `CC(C)CC[n+]1ccn(C2=C([O-])c3ccccc3C(=O)/C2=N\S(=O)(=O)c2ccccc2)c1` yielded an inhibition of 7.8%.
For `O=C(CCCn1c(SCC(=O)c2ccc(F)cc2)nc2ccccc2c1=O)NCc1ccco1`, the inhibition was 70% (active).
`C/C(=C\C(=O)c1ccc(Br)cc1)N1CCCCC1` showed an inhibition of 7.2%.
In the case of `COC(=O)/C(=C\Nc1ccccc1)NC(=O)c1ccc(Cl)cc1Cl`, the inhibition was 49%.
`COc1ccc(CNC2CCCCC2)cc1` was tested, and the inhibition was 69.4% (active).
`Cc1ccc(S(=O)(=O)N2CCN(S(=O)(=O)N3CCOCC3)CC2)cc1` gave an inhibition of 7.3%.
With `Fc1ccc(N2N=C(c3cccs3)CC2c2ccco2)c(F)c1` (stereo not given) the inhibition was 2.3%.
`CSCCC(NS(=O)(=O)c1ccc2c(c1)oc(=O)n2C)C(=O)NC1CCCc2ccccc21` (stereo not given) showed an inhibition of 7.6%.
In the case of `Cc1ccc(Cn2ccc(NC(=O)c3cc(C(C)C)on3)n2)cc1`, the inhibition was 97.2% (active).
For `COc1ccccc1-c1nnc(SCC(=O)Nc2ccccc2)o1`, the inhibition was 69.7% (active).
In the case of `Cc1nc(NC(CC(C)C)C(=O)O)c2nc(C)oc2n1` (stereo not given), the inhibition was -8.5%.
For `CCC(=O)NC(=Nc1nc2ccccc2s1)NC(=O)CC`, the inhibition was -0.9%.
Work on `COc1cc(C(=O)Nc2oc(-c3ccccc3)c(-c3ccccc3)c2C#N)cc(OC)c1OC` yielded an inhibition of 27.1%.
Work on `COc1ccc(C(C)=O)cc1CN1C(=O)NC2(CCCCC2C)C1=O` (stereo not given) yielded an inhibition of 33.8%.
Molecule `O=C(COc1ccccc1Cl)Nn1cnnc1` has an inhibition of 41.3%.
Work on `COc1ccc(OC)c(C2N(c3ccccn3)C(=O)C3CCCN32)c1` (stereo not given) yielded an inhibition of -2.4%.
`COc1ccc(Cn2cccc(NC(=O)Nc3ccc(C#N)cc3)c2=O)cc1` gave an inhibition of 5.5%.
For `CC(=O)C1C(c2cccc(Oc3ccccc3)c2)NC(=O)NC1(O)C(F)(F)F` (stereo not given), the inhibition was 24.4%.
In the case of `COc1ccc(C2OC(=O)CC2C(=O)NC(C)C)cc1` (stereo not given), the inhibition was 19.5%.
For `O=C(CN1CCN(c2nc(-c3ccccc3)cs2)CC1)NCc1ccc2c(c1)OCO2`, the inhibition was 91.6% (active).
`CCn1c(NC(=O)c2ccccc2)c(-c2cccs2)c(=O)c2ccccc21` showed an inhibition of -4.5%.
With `CCCCNC(=O)CCn1c(=S)[nH]c2cc3c(cc2c1=O)OCO3` the inhibition was 41.9%.
With `COc1ccc(/C(N)=N/OC(=O)Oc2ccccc2)cc1` the inhibition was 58.6% (active).
`Cc1cccc(N2C(=O)c3cccnc3C2=O)c1` was tested, and the inhibition was 10.5%.
With `COc1ccc(N(CC(=O)NC(C)(C)C)C(=O)c2ccco2)cc1` the inhibition was -6.7%.
Molecule `Cc1ccc(NC(=O)c2nc[nH]c2C(=O)N2CCCCC2)c(C(=O)c2ccccc2)c1` has an inhibition of 20.4%.
For `O=C(CSCc1c(F)cccc1Cl)NCC1CCCO1` (stereo not given), the inhibition was 52.6% (active).
`O=C(NCCc1ccccc1)/C(=C\c1ccc([N+](=O)[O-])cc1)NC(=O)c1ccccc1` gave an inhibition of -1.2%.
Molecule `CC(C)(C)c1ccc(C(=O)NNC(=O)Cc2ccccc2)cc1` has an inhibition of 23.9%.
`CC(C)(C)C(=O)CCN1C(=O)C2(OCCO2)c2ccccc21` gave an inhibition of 30%.
`CC(C)C(C)NC(=O)COc1ncnc2ccccc12` (stereo not given) showed an inhibition of 34.6%.
With `CC(c1ccco1)N(C(=O)COc1ccccc1[N+](=O)[O-])c1ccccn1` (stereo not given) the inhibition was 40.5%.
Molecule `COc1ccc(CNc2ccc3c(c2)CCC3)cc1OC` has an inhibition of 49.8%.
Work on `CC(C)(C)c1ccc(C(=O)CSc2ncn[nH]2)cc1` yielded an inhibition of 23%.
`N#CCCN1CCN(S(=O)(=O)c2ccc(S(=O)(=O)NC3CCCCC3)cc2)CC1` showed an inhibition of 13.3%.
`COC(=O)c1ccc(Cc2ccccc2)o1` was tested, and the inhibition was -1.3%.
Molecule `CCCCNC(=O)CSc1nnc(-c2ccco2)n1C` has an inhibition of 20%.
With `O=C(CCOc1ccccc1)NCc1ccccc1` the inhibition was 57.6% (active).
`Cc1ccc(-c2n[nH]c(=S)n2/N=C/c2cc3c(cc2[N+](=O)[O-])OCO3)cc1` was tested, and the inhibition was 0.8%.
`COc1ccccc1CNC(=O)C1CCN(S(C)(=O)=O)CC1` gave an inhibition of 2.2%.
With `CCOc1ccc(C(CCc2ccccc2)NC(=O)c2ccc(OC)c(OC)c2)cc1OCC` (stereo not given) the inhibition was 56.7% (active).
For `CCOC(=O)CSC1=C(C#N)C(c2ccco2)C(C(=O)OCc2ccccc2)=C(C)N1` (stereo not given), the inhibition was 72.5% (active).
Molecule `COCCN(C(=O)CCC(=O)Nc1ccccn1)C(C(=O)NCCC(C)C)c1ccc(OC)cc1` (stereo not given) has an inhibition of 42.4%.
`O=C(CN1CCCCCC1)Nc1ccc(Br)cc1Br` showed an inhibition of 42.6%.
`Cc1ccc2oc(=O)c3cnn(CC(=O)N4CCCCCC4)c3c2c1` was tested, and the inhibition was -5.2%.
With `Cc1nnc(SCC(=O)NC(=O)NC2CCCC2)n1N` the inhibition was 3.5%.
With `O=C(Nc1ccccc1N1CCN(c2ccccc2)CC1)c1cccc(F)c1` the inhibition was 79.2% (active).
With `O=C(CCc1ccccc1)NCc1cccnc1` the inhibition was 18.2%.
For `Nc1nc(Br)c2ccccc2c1-c1ccc(F)cc1`, the inhibition was 18.7%.
`CCCc1nc(N2CCN(C)CC2)c2sc(=S)n(-c3ccccc3)c2n1` gave an inhibition of 4.4%.
`CN(C)/C=C(/C(=O)c1ccc(Cl)cc1)S(=O)(=O)c1ccccc1` showed an inhibition of 27.2%.
`Fc1ccc2[nH]c3c(N4CCN(Cc5ccc6c(c5)OCO6)CC4)ncnc3c2c1` was tested, and the inhibition was 61.2% (active).
Work on `CC(C)(C)c1cc(=O)n2c(nc3ccccc32)[nH]1` yielded an inhibition of 12.3%.
With `O=C1CCC(Cc2ccccc2)N1` (stereo not given) the inhibition was 8.7%.
`Cc1cc(C(F)F)n2nc(C(=O)Nc3ccc(S(=O)(=O)NC45CC6CC(CC(C6)C4)C5)cc3)nc2n1` was tested, and the inhibition was 21.2%.
With `O=C(Nc1cccc(-c2nnc(-c3ccccc3)o2)c1)C1CCCO1` (stereo not given) the inhibition was 71.9% (active).
`COc1ccc(C(C(O)C(=O)c2c[nH]c3ccccc23)N2CCN(c3ccccc3)CC2)cc1` (stereo not given) showed an inhibition of 28.5%.
In the case of `c1ccc(CCC2=NCCn3cccc32)cc1`, the inhibition was 10.1%.

From PubChem BioAssay AID778 (Sanford-Burnham Center for Chemical Genomics, 2007)
